Where “and” joins values, the source holds several entries; their conditions need not be identical. Equal entries are not always repeated. Inconclusive results are not listed. A call without a number means that no potency is given here. Some structures have more than one record in an assay (separate samples or runs), and their calls can disagree. Calls of active or inactive are those of the source. Unless noted, calls come from the whole dose curve; as a rule, active = well fitted curve in the direction sought with a large enough effect in the repeat runs; inconclusive = weak or mixed curves; inactive = no such curve, though single readings can be large; an effect the other way counts as inactive or inconclusive.
Key:
[1] = qHTS assay to identify small molecule antagonists of the glucocorticoid receptor (GR) signaling pathway - cell viability counter screen (AID 720693); note: nearly all actives have a fitted effect of over 55% in size
[2] = qHTS assay for identifying genotoxic compounds that show differential cytotoxicity against isogenic chicken DT40 cell lines with known DNA damage response pathways - wild type cell line (AID 743012); note: nearly all actives have a fitted effect of over 60% in size; note: potency is the fitted concentration of half-maximal effect
Method in brief: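 Viability of DNA repair-proficient chicken DT40 cells was assessed by CellTiter-Glo luminescence following 40 h compound exposure at 37 C/5% CO2.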

[3] = qHTS assay for identifying genotoxic compounds that show differential cytotoxicity against isogenic chicken DT40 cell lines with known DNA damage response pathways - Rev3 mutant cell line (AID 743014); note: nearly all actives have a fitted effect of over 55% in size; note: potency is the fitted concentration of half-maximal effect
[4] = qHTS assay for identifying genotoxic compounds that show differential cytotoxicity against isogenic chicken DT40 cell lines with known DNA damage response pathways - Rad54/Ku70 mutant cell line (AID 743015); note: nearly all actives have a fitted effect of over 60% in size; note: potency is the fitted concentration of half-maximal effect
[5] = qHTS assay to identify small molecule antagonists of the androgen receptor (AR) signaling pathway - cell viability counter screen (AID 743033; note: nearly all actives have a fitted effect of over 45% in size; note: potency is the fitted concentration of half-maximal effect)
[6] = qHTS assay to identify small molecule antagonists of the androgen receptor (AR) signaling pathway using the MDA cell line - cell viability counter screen (AID 743041; note: nearly all actives have a fitted effect of over 45% in size; note: potency is the fitted concentration of half-maximal effect)
Method in brief: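 Compound exposure lasted 16 h at 37C in MDA-kb2 AR-luc cells stimulated with R1881. Protease-based CellTiter-Fluor reagent was applied for the final 30 min and fluorescence measured.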

[7] = molecular target: Androgen receptor (Homo sapiens) (UniProt P10275); assay: qHTS assay to identify small molecule agonists of the androgen receptor (AR) signaling pathway (AID 743036; active = well fitted activation curve with a large enough effect in the signal ratio in the repeat runs, with a control signal flat, not every such curve was filed as active; the % refers to the signal ratio)
Sequence of Androgen receptor (Homo sapiens) (P10275 whole entry, looked up): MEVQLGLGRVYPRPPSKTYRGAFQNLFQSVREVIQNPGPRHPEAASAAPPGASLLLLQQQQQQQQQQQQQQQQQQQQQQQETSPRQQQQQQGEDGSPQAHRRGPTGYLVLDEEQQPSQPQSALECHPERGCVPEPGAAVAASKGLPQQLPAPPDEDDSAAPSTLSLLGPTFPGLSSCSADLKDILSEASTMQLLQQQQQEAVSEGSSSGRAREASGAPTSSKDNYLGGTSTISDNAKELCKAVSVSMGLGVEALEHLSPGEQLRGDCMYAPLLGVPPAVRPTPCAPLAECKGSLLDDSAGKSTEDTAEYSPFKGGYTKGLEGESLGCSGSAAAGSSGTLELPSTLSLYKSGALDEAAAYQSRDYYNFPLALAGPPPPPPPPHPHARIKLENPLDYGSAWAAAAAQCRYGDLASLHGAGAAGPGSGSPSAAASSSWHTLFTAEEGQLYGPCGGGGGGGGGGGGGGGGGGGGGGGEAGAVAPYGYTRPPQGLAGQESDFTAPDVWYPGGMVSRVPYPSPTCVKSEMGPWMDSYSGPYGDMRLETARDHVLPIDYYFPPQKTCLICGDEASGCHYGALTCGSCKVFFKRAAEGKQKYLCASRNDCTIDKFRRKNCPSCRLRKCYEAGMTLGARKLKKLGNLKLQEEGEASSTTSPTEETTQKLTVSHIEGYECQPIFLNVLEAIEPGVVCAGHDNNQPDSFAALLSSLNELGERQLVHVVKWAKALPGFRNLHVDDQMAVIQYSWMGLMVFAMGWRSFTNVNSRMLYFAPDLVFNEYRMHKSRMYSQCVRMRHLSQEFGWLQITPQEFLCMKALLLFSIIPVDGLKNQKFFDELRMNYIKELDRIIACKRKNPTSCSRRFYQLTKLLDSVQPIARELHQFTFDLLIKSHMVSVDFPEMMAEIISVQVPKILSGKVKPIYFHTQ
Method in brief: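 Reporter line: GeneBLAzer AR-UAS-bla-GripTite (HEK293). Steps: plate cells, 4 h rest, add compounds, 16 h at 37C, add LiveBLAzer B/G substrate, 2 h at RT, read fluorescence.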

[8] = molecular target: Androgen receptor (Homo sapiens) (UniProt P10275); assay: qHTS assay to identify small molecule agonists of the androgen receptor (AR) signaling pathway using the MDA cell line (AID 743040; note: nearly all actives have a fitted effect of over 20% in size; note: potency is the fitted concentration of half-maximal effect)
Method in brief: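 Testing was done with the MDA-kb2 AR-luc line, a human breast carcinoma stably transfected with MMTV-luciferase containing AR and GR response elements. Cells were exposed 16 h at 37C before ONE-Glo luminescence detection.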

[9] = molecular target: Androgen receptor (Homo sapiens) (UniProt P10275); assay: qHTS assay to identify small molecule antagonists of the androgen receptor (AR) signaling pathway using the MDA cell line (AID 743042; note: nearly all actives have a fitted effect of over 55% in size)
Method in brief: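 MDA-kb2 breast carcinoma cells carrying MMTV-luciferase (AR/GR responsive) were co-treated with compounds and the agonist R1881 for 16 h at 37C. Inhibition read as ONE-Glo luminescence; CellTiter-Fluor fluorescence measured in parallel for cytotoxicity.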

[10] = molecular target: Androgen receptor (Homo sapiens) (UniProt P10275); assay: qHTS assay to identify small molecule antagonists of the androgen receptor (AR) signaling pathway (AID 743035; active = well fitted inhibition curve with a large enough effect in the signal ratio in the repeat runs, not every such curve was filed as active; the % refers to the signal ratio; note: potency is the fitted concentration of half-maximal effect)
Method in brief: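 Reporter HEK293 cells were exposed to compounds and R1881 overnight (16 h, 37C); beta-lactamase activity was then quantified by FRET fluorescence.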

| SMILES | Potency [1] | Potency [2] | Potency [3] | Potency [4] | Potency [5] | Potency [6] | outcome [7] | Potency [8] | Potency [9] | Potency [10] |
| --- | --- | --- | --- | --- | --- | --- | --- | --- | --- | --- |
| O=C(O)CCCCCCCCCCCC(=O)O | inactive | inactive | inactive | inactive | inactive | inactive |  |  |  |  |
| CC(C)[C@@H]1CC[C@@H](C)CC1=O | inactive | inactive | inactive | inactive | inactive | inactive |  |  |  |  |
| O=C(CCCN1CCC(O)(c2ccc(Cl)cc2)CC1)c1ccc(F)cc1 | inactive | 5.96 µM (active) and 7.7 µM (active) | 3.35 µM (active) and 1.72 µM (active) | 5.96 µM (active) and 1.72 µM (active) | inactive | inactive |  |  |  |  |
| O=C1CCc2ccccc2O1 | inactive | inactive | inactive | inactive | inactive | inactive |  |  |  |  |
| CC1(C)NC(=O)N(c2ccc([N+](=O)[O-])c(C(F)(F)F)c2)C1=O | inactive | 5.96 µM (active) and 4.86 µM (active) | 10.6 µM (active) and 3.86 µM (active) | 9.44 µM (active) and 3.44 µM (active) | inactive | 61.1 µM (active) |  |  |  |  |
| Nc1ccc(N)c(Cl)c1 | inactive | 68.5 µM (active) and inactive | 61 µM (active) and inactive | inactive |  |  |  |  |  |  |
| CCCCCCC(C)O (stereo not given) | inactive | inactive | inactive | inactive | inactive | inactive |  |  |  |  |
| Oc1c(Cl)ccc(Cl)c1Cl | inactive | inactive | inactive | inactive | inactive | inactive |  |  |  |  |
| CCCOCCO | inactive | inactive | inactive | inactive | inactive | inactive |  |  |  |  |
| c1ccc2ncccc2c1 | inactive | inactive | inactive | inactive | inactive | inactive |  |  |  |  |
| CCO[Si](CCCNC(N)=O)(OCC)OCC | inactive | inactive | inactive | inactive | inactive | inactive |  |  |  |  |
| CCCCCCCC/C=C\CCCCCCCC(=O)O | inactive | inactive | inactive | inactive | inactive | inactive |  |  |  |  |
| CCCCCCCCCCCCO | inactive | inactive | inactive | inactive | inactive | inactive |  |  |  |  |
| C[N+](C)(C)CCO | inactive | inactive | inactive | inactive | inactive | inactive |  |  |  |  |
| CN(C)C | inactive | inactive | inactive | inactive | inactive | inactive |  |  |  |  |
| CC1(C)OC(=O)NC1=O | inactive | inactive | inactive | inactive | inactive | inactive |  |  |  |  |
| OCCNCCO | inactive | inactive | inactive | inactive | inactive | inactive |  |  |  |  |
| O=C(O)c1ccc(O)cc1 | inactive | inactive | inactive | inactive | inactive | inactive |  |  |  |  |
| c1ccc2c(c1)ccc1cc3c(ccc4ccccc43)cc12 | inactive | inactive | inactive | inactive | inactive | inactive |  |  |  |  |
| C=CC(=O)OCCCC | inactive | inactive | inactive | inactive | inactive | inactive |  |  |  |  |
| [O-]/[N+](=N\O)c1ccccc1 | inactive | inactive | inactive | inactive | inactive | inactive |  |  |  |  |
| CCCCCC1C(=O)CCC1CC(=O)OC (stereo not given) | inactive | inactive | inactive | inactive | inactive | inactive |  |  |  |  |
| Nc1ccc(O)c(N)c1 | inactive | 24.3 µM (active) | inactive and 27.3 µM (active) | 27.3 µM (active) | inactive |  |  |  |  |  |
| C=CCNCC=C | inactive | inactive | inactive | inactive | inactive | inactive |  |  |  |  |
| CN(Cc1cnc2nc(N)nc(N)c2n1)c1ccc(C(=O)N[C@@H](CCC(=O)O)C(=O)O)cc1 | inactive | 9.4 nM (active) and 1.7 nM (active) | 11.9 nM (active) and 1.7 nM (active) | 13.3 nM (active) and 1.7 nM (active) | 0.0756 µM (active) | inactive | inactive | inactive | inactive |  |
| C=C1C[C@H]2[C@@H]3C=C(C)C4=CC(=O)CC[C@]4(C)[C@H]3CC[C@]2(C)[C@@]1(OC(C)=O)C(C)=O | inactive | 7.5 µM (active) and 14 µM (active) | 8.41 µM (active) and 14 µM (active) | 10.6 µM (active) and 17.6 µM (active) | inactive | inactive | inactive | 47.3 nM (active) and 27.9 nM (active) | inactive | 1.77 µM (active) |
| CCc1cccc2c3c([nH]c12)C(CC)(CC(=O)O)OCC3 (stereo not given) | inactive | inactive | inactive | inactive | inactive | inactive | inactive | inactive | inactive | inactive |
